{"source": "PubChem BioAssay (EPA / NIEHS)", "note": "Active and inactive are the calls of the source. The calls were made as follows: active = hit-call score of the fitted dose curve at least 0.9, where 1 is the maximum; inactive = score below 0.9.", "data": [{"read-out": "CD40, CD40 (gene 958)", "test": "BSK_SAg_CD40: BioMAP Diversity Plus: SAg Assay for CD40 Biomarker Activity (AID 2283088)", "conditions": "primary human HUVEC with PBMC; actives raise or lower the signal", "procedure,_shortened": "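Compounds were dosed onto a human primary endothelial–PBMC co-culture, and after 24 h CD40 was quantified by ELISA using a fluorescence signal. Activity in either direction was fitted relative to DMSO.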", "values": [{"smiles": "O=C(O)C(Cl)(Cl)Cl", "outcome": "inactive"}, {"smiles": "Oc1cccc2cccnc12", "outcome": "inactive"}, {"smiles": "COP(=S)(OC)Oc1ccc(Sc2ccc(OP(=S)(OC)OC)cc2)cc1", "AC50": "14.8 µM (active)"}, {"smiles": "COc1cc(OC)nc(NC(=O)NS(=O)(=O)c2ncccc2C(=O)N(C)C)n1", "outcome": "inactive"}, {"smiles": "COC(=O)c1sccc1S(=O)(=O)NC(=O)Nc1nc(C)nc(OC)n1", "outcome": "inactive"}, {"smiles": "O=C(OC1CCCCC1)c1ccccc1C(=O)OC1CCCCC1", "AC50": "20.9 µM (active)"}, {"smiles": "Nc1cccc2ccccc12", "outcome": "inactive"}, {"smiles": "ClCC(Cl)CCl", "outcome": "inactive"}, {"smiles": "CCOP(=S)(OCC)Oc1nc(Cl)c(Cl)cc1Cl", "AC50": "33.1 µM (active)"}, {"smiles": "CCOP(=S)(OCC)SCSP(=S)(OCC)OCC", "outcome": "inactive"}, {"smiles": "CCOP(=S)(OCC)SCCS(=O)(=O)CC", "outcome": "inactive"}, {"smiles": "O=[N+]([O-])c1ccc(O)c([N+](=O)[O-])c1", "outcome": "inactive"}, {"smiles": "NC(=S)Nc1ccccc1", "outcome": "inactive"}, {"smiles": "CCC(C)(C)c1ccc(O)c(C(C)(C)CC)c1", "AC50": "13 µM (active)"}, {"smiles": "CCCCC(CC)CO[N+](=O)[O-]", "note": "(stereo not given)", "outcome": "inactive"}]}]}
